Measurements from PubChem BioAssay.
Unmarked numbers belong to inactive results. Calls of active or inactive are those of the source.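 Rule for the calls: active = inhibition at or above 50% relative to wild type and mutant plate controls; inactive = inhibition below 50%.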

assay: inhibitors of Chlamydomonas gravitaxis, primary screen, whole organism, Chlamydomonas reinhardtii, WT vs cilia-less mutant, absorbance, 96-well (AID 463189); conditions: OD600 absorbance, 2 days, at 10 µM, hits give high values;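 note: 0% = wild type cc124 cells in DMSO and 100% = ciliumless bld1 mutant cells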

| Structure (SMILES) | inhibition |
| --- | --- |
| CC(C)C[C@H](NC(=O)C1OC1C(=O)O)C(=O)NCCCCN=C(N)N (stereo not given in full) | -4.58% |
| CCCCCCCCCCCCCCCCCC(=O)NCC(COP(=O)([O-])OCC[N+](C)(C)C)OCC (stereo not given) | 9.71% |
| CC(CN(C)C)CN1c2ccccc2CCc2ccccc21 (stereo not given) | 1.33% |
| C[C@@](Cc1ccc(O)c(O)c1)(NN)C(=O)O | -8.89% |
| COc1cc(NS(C)(=O)=O)ccc1Nc1c2ccccc2nc2ccccc12 | -1.97% |
| N[C@@H](Cc1c[nH]c2ccc(O)cc12)C(=O)O | 4.83% |
| CCN1CCC[C@H]1CNC(=O)c1c(OC)ccc(I)c1O | 9.9% |
| N=C(N)c1ccc(OCCCCCOc2ccc(C(=N)N)cc2)cc1 (tested in a mixture with another compound) | 143% (active) |
| CC(=O)NCCc1c[nH]c2ccc(O)cc12 | -4.58% |
| CC(C(=O)O)c1cccc(C(=O)c2ccccc2)c1 (stereo not given) | -4.65% |
| O=C(Nc1cccc(C(=O)Nc2ccc(S(=O)(=O)O)c3cc(S(=O)(=O)O)cc(S(=O)(=O)O)c23)c1)Nc1cccc(C(=O)Nc2ccc(S(=O)(=O)O)c3cc(S(=O)(=O)O)cc(S(=O)(=O)O)c23)c1 | 1.9% |
| CN1C(C)(C)CCCC1(C)C | 7.18% |
| CNCCNS(=O)(=O)c1cccc2cnccc12 | 5.09% |
| NCCCC(N)(C(=O)O)C(F)F (stereo not given) | 3.03% |
| CCCN(CC1CC1)c1nc(C)nc(Nc2c(Cl)cc(Cl)cc2Cl)c1Cl | 3.71% |
| O=C(O)CCc1nc(-c2ccccc2)c(-c2ccccc2)o1 | 7.1% |
| C[N+]1(CCCCC[N+]2(C)CCCC2)CCCC1 | -4.7% |
| CC(C)(C)c1ccc(S(=O)(=O)/C=C/C#N)cc1 | 155% (active) |
| Nc1ncnc2c1ncn2[C@@H]1O[C@H](CO)[C@H](O)C1O (stereo not given in full) | 5.53% |
| CC(N)(Cc1ccc(O)c(O)c1)C(=O)O (stereo not given) | 6.85% |

| Structure (SMILES) | inhibition |
| --- | --- |
| CCC(C)N(C)C(=O)c1cc2ccccc2c(-c2ccccc2Cl)n1 (stereo not given) | 2.31% |
| O=NN(CCCl)C(=O)NCCCl | 6.33% |
| Cc1nc(N=Nc2ccc(S(=O)(=O)O)cc2S(=O)(=O)O)c(COP(=O)(O)O)c(C=O)c1O | 2.65% |
| Brc1ccc([C@H]2CN3CCSC3=N2)cc1 | 123% (active) |
| CCCCCCN(CCCCCC)C(=O)Cc1c(-c2ccc(F)cc2)[nH]c2ccccc12 | 8.52% |
| COc1cc(C(=O)OCCCN2CCCN(CCCOC(=O)c3cc(OC)c(OC)c(OC)c3)CC2)cc(OC)c1OC | 9.83% |
| O=c1cc(-c2ccc(O)cc2)oc2cc(O)cc(O)c12 | 14.8% |
| Cn1c(=O)c2c(nc(/C=C/c3cccc(Cl)c3)n2C)n(C)c1=O | 18.1% |
| O=c1cc(-c2ccccc2)[nH]c2nc(Cl)ccc12 | 6.49% |
| CCN1CCC[C@H]1CNC(=O)c1cc(S(N)(=O)=O)ccc1OC | 3.94% |
| OC(CN1CCC(Cc2ccc(F)cc2)CC1)c1ccc(Cl)cc1 (stereo not given) | -0.098% |
| O=C(OCCN1CCCCC1)c1c[nH]c2ccccc12 | 5.42% |
| O=C(c1ccc(OCCN2CCCCC2)cc1)c1c(-c2ccc(O)cc2)sc2cc(O)ccc12 | 4.7% |
| COC(=O)Nc1nc2ccc(C(=O)c3cccs3)cc2[nH]1 | 11.2% |
| NC(=NCCC[C@H](N)C(=O)O)NO | -1.45% |
| NC1(C(=O)O)CC1 | 5.31% |
| CC(C)NC[C@H](O)COc1ccc(CC(N)=O)cc1 | -3.21% |
| Cc1cccc(/C=C/c2ccccc2)n1 | 27.5% |
| c1ccc(-c2ccccn2)nc1 | 1.35% |
| CC1=C(/C=C/C(C)=C/C=C/C(C)=C\C(=O)O)C(C)(C)CCC1 | -3.51% |
